Assay results published in PubChem BioAssay (NCI).
About 79,000 compounds went through this panel and 15% of them were active in at least one assay; those are over-represented in the sample as a whole. Unmarked numbers belong to inactive results. The source made the active and inactive calls. Rule as the data show it: active = growth inhibition above about 70%; inactive = the rest.

Tests used:
[1] = NCI Yeast Anticancer Drug Screen. Data for the mec2-1 strain (AID 157); settings: S. cerevisiae mec2-1 strain, stronger effect = higher value
How it was run: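 Vehicle-treated cultures served as reference for growth inhibition of compound-exposed mec2-1 yeast.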

[2] = NCI Yeast Anticancer Drug Screen. Data for the rad14 strain (AID 159);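 also: 0% = growth of vehicle-treated control cultures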; settings: S. cerevisiae rad14 strain growth inhibition, stronger effect = higher value
How it was run: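 DNA repair-defective yeast, compound-exposed; % growth inhibition derived by comparison with vehicle-treated controls.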

[3] = NCI Yeast Anticancer Drug Screen. Data for the CLN2oe strain (AID 163);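 also: 0% = growth of vehicle-only control cultures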; settings: S. cerevisiae CLN2oe strain, stronger effect = higher value
How it was run: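 Inhibition relative to vehicle-treated yeast is reported. Cells: strain with genetic alteration in cell-cycle control, grown with compound.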

[4] = NCI Yeast Anticancer Drug Screen. Data for the cln2 rad14 strain (AID 165);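 also: 0% = growth equal to vehicle treated cultures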; settings: S. cerevisiae cln2 rad14 strain, stronger effect = higher value
How it was run: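 Each compound was tested on cln2 rad14 yeast. Inhibition of growth was calculated against vehicle-exposed controls.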

[5] = NCI Yeast Anticancer Drug Screen. Data for the bub3 strain (AID 167); settings: S. cerevisiae bub3 mutant strain, stronger effect = higher value
How it was run: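 In this screen, a yeast mutant lacking normal mitotic checkpoint function is challenged with compound. Relative growth versus vehicle gives the inhibition value.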

[6] = NCI Yeast Anticancer Drug Screen. Data for the wt2 strain (AID 169);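 also: 0% = growth of vehicle-treated yeast cultures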; settings: S. cerevisiae wt2 strain growth inhibition, stronger effect = higher value
How it was run: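 Inhibition of yeast growth was determined after compound treatment, normalised to controls receiving only vehicle.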

[7] = NCI Yeast Anticancer Drug Screen. Data for the mlh1 strain (AID 171);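 also: 0% = growth of vehicle-treated control cultures of the same strain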; settings: S. cerevisiae mlh1 strain growth inhibition, stronger effect = higher value
How it was run: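 Vehicle-normalised growth inhibition of a repair- or checkpoint-altered yeast strain following compound treatment.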

[8] = NCI Yeast Anticancer Drug Screen. Data for the sgs1 strain (AID 173);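 also: 0% = growth of vehicle-only control cultures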; settings: S. cerevisiae sgs1 mutant, stronger effect = higher value
How it was run: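 Screen format: yeast with repair or checkpoint alterations, compound exposure, growth read relative to vehicle.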

[9] = NCI Yeast Anticancer Drug Screen. Data for the mlh1 rad18 strain (AID 175); settings: S. cerevisiae mlh1 rad18 strain growth inhibition, stronger effect = higher value
How it was run: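 Vehicle-treated cultures served as the reference for growth inhibition in a yeast strain carrying DNA damage repair alterations exposed to each compound.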

[10] = NCI Yeast Anticancer Drug Screen. Data for the rad18 strain (AID 177); settings: S. cerevisiae rad18 mutant growth inhibition, stronger effect = higher value
How it was run: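 Test articles were incubated with altered yeast defective in DNA damage repair. Results are given as inhibition of growth versus vehicle.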

[11] = NCI Yeast Anticancer Drug Screen. Data for the rad52 strain (AID 147);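 also: 0% = growth of vehicle-treated control cultures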; settings: S. cerevisiae rad52 mutant growth inhibition, stronger effect = higher value
How it was run: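 Vehicle-treated cultures served as the reference for growth inhibition of compound-exposed yeast bearing a DNA repair mutation.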

[12] = NCI Yeast Anticancer Drug Screen. Data for the wt1 strain (AID 149);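 also: 0% = growth of vehicle-treated wt1 cultures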; settings: S. cerevisiae wt1 strain (SPY 50644) growth inhibition, stronger effect = higher value
How it was run: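 wt1 strain grown with compound or vehicle; inhibition taken from the growth difference.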

[13] = NCI Yeast Anticancer Drug Screen. Data for the rad50EPP+ strain (AID 151);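 also: 0% = growth of vehicle-treated control cultures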; settings: S. cerevisiae rad50 mutant strain, stronger effect = higher value
How it was run: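 In this screen, rad50EPP+ yeast were exposed to compounds. Growth inhibition was scored against vehicle-treated controls.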

[14] = NCI Yeast Anticancer Drug Screen. Data for the mgt1 strain (AID 153); settings: S. cerevisiae mgt1 mutant growth inhibition, stronger effect = higher value
How it was run: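 mgt1 strain exposed; growth vs vehicle control recorded as inhibition.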

[15] = NCI Yeast Anticancer Drug Screen. Data for the rad50 strain (AID 155);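 also: 0% = growth of vehicle-only cultures of the same strain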; settings: S. cerevisiae rad50 strain growth inhibition, stronger effect = higher value
How it was run: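 DNA repair mutant yeast, compound exposure, growth read-out; inhibition is taken relative to vehicle.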

[16] = NCI Yeast Anticancer Drug Screen. Data for the sgs1 mgt1 strain (AID 161);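 also: 0% = growth of cultures given vehicle only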; settings: S. cerevisiae sgs1 mgt1 strain, stronger effect = higher value
How it was run: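 Read-out: growth inhibition vs vehicle controls. Cells: mutant yeast strain deficient in DNA damage repair.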

[17] = at 5.0 µM (retest, dose inferred, filed as 0.5)
[18] = at 50.0 µM (retest, dose inferred, filed as 5.0)

O=C1N=C2SC=C(NC(=S)Nc3ccccc3)N2NC12c1ccccc1-c1ccccc12
growth inhibition [1, 17]: -11%
growth inhibition ([1]; at 11.0 µM): 22%
growth inhibition ([1]; at 33.0 µM): 57%
growth inhibition [1, 18]: 8%
growth inhibition ([1]; at 50.0 µM): 45.9%
growth inhibition ([1]; at 100.0 µM): 81% (active)
growth inhibition ([2]; at 1.2 µM): 10%
growth inhibition ([2]; at 3.7 µM): 3%
growth inhibition ([2]; at 11.0 µM): 14%
growth inhibition ([2]; at 33.0 µM): 49%
growth inhibition ([2]; at 100.0 µM): 84% (active)
growth inhibition ([3]; at 1.2 µM): 12%
growth inhibition ([3]; at 3.7 µM): 4%
growth inhibition ([3]; at 11.0 µM): 13%
growth inhibition ([3]; at 33.0 µM): 64%
growth inhibition ([3]; at 100.0 µM): 76% (active)
growth inhibition [4, 17]: -4%
growth inhibition [4, 18]: 15%
growth inhibition ([4]; at 50.0 µM): 57.9%
growth inhibition ([5]; at 1.2 µM): 10%
growth inhibition ([5]; at 3.7 µM): 5%
growth inhibition [5, 17]: -14%
growth inhibition ([5]; at 11.0 µM): 11%
growth inhibition ([5]; at 33.0 µM): 54%
growth inhibition [5, 18]: 46%
growth inhibition ([5]; at 50.0 µM): 74.7% (active)
growth inhibition ([5]; at 100.0 µM): 70% (active)
growth inhibition ([6]; at 1.2 µM): 2%
growth inhibition ([6]; at 3.7 µM): 4%
growth inhibition ([6]; at 11.0 µM): 23%
growth inhibition ([6]; at 33.0 µM): 76% (active)
growth inhibition ([6]; at 100.0 µM): 90% (active)
growth inhibition ([7]; at 1.2 µM): 10%
growth inhibition ([7]; at 3.7 µM): 8%
growth inhibition ([7]; at 11.0 µM): 20%
growth inhibition ([7]; at 33.0 µM): 59%
growth inhibition ([7]; at 100.0 µM): 81% (active)
growth inhibition ([8]; at 1.2 µM): 10%
growth inhibition ([8]; at 3.7 µM): 15%
growth inhibition ([8]; at 11.0 µM): 28%
growth inhibition ([8]; at 33.0 µM): 81% (active)
growth inhibition ([8]; at 100.0 µM): 90% (active)
growth inhibition [9, 17]: -10%
growth inhibition [9, 18]: 41%
growth inhibition ([9]; at 50.0 µM): 69.7%
growth inhibition ([10]; at 1.2 µM): 14%
growth inhibition ([10]; at 3.7 µM): 19%
growth inhibition ([10]; at 11.0 µM): 24%
growth inhibition ([10]; at 33.0 µM): 49%
growth inhibition ([10]; at 100.0 µM): 77% (active)

CCCCCOC(=S)SC(=O)OCC
growth inhibition ([11]; at 1.2 µM): 0%
growth inhibition ([11]; at 3.7 µM): 7%
growth inhibition ([11]; at 11.0 µM): 27%
growth inhibition ([11]; at 33.0 µM): 63%
growth inhibition ([11]; at 100.0 µM): 94% (active)
growth inhibition ([12]; at 1.2 µM): -4%
growth inhibition ([12]; at 3.7 µM): -1%
growth inhibition ([12]; at 11.0 µM): 8%
growth inhibition ([12]; at 33.0 µM): 35%
growth inhibition ([12]; at 100.0 µM): 64%
growth inhibition ([13]; at 1.2 µM): -3%
growth inhibition ([13]; at 3.7 µM): 9%
growth inhibition ([13]; at 11.0 µM): 18%
growth inhibition ([13]; at 33.0 µM): 30%
growth inhibition ([13]; at 100.0 µM): 36%
growth inhibition ([14]; at 1.2 µM): -4%
growth inhibition ([14]; at 3.7 µM): -2%
growth inhibition ([14]; at 11.0 µM): 6%
growth inhibition ([14]; at 33.0 µM): 37%
growth inhibition ([14]; at 100.0 µM): 92% (active)
growth inhibition ([15]; at 1.2 µM): 1%
growth inhibition ([15]; at 3.7 µM): 32%
growth inhibition [15, 17]: 20%
growth inhibition ([15]; at 11.0 µM): 51%
growth inhibition ([15]; at 33.0 µM): 84% (active)
growth inhibition [15, 18]: 95% (active)
growth inhibition ([15]; at 50.0 µM): 98% (active)
growth inhibition ([15]; at 100.0 µM): 95% (active)
growth inhibition ([1]; at 1.2 µM): -3%
growth inhibition ([1]; at 3.7 µM): 3%
growth inhibition [1, 17]: 27%
growth inhibition ([1]; at 11.0 µM): 26%
growth inhibition ([1]; at 33.0 µM): 48%
growth inhibition [1, 18]: 95% (active)
growth inhibition ([1]; at 50.0 µM): 98.5% (active)
growth inhibition ([1]; at 100.0 µM): 86% (active)
growth inhibition ([2]; at 1.2 µM): -5%
growth inhibition ([2]; at 3.7 µM): -4%
growth inhibition ([2]; at 11.0 µM): 12%
growth inhibition ([2]; at 33.0 µM): 42%
growth inhibition ([2]; at 100.0 µM): 92% (active)
growth inhibition [16, 17]: 33%
growth inhibition [16, 18]: 97% (active)
growth inhibition ([16]; at 50.0 µM): 97.7% (active)
growth inhibition [4, 17]: 9%
growth inhibition [4, 18]: 53%
growth inhibition ([4]; at 50.0 µM): 64.8%
growth inhibition ([5]; at 1.2 µM): 2%
growth inhibition ([5]; at 3.7 µM): 6%
growth inhibition [5, 17]: 55%
growth inhibition ([5]; at 11.0 µM): 40%
growth inhibition ([5]; at 33.0 µM): 82% (active)
growth inhibition [5, 18]: 96% (active)
growth inhibition ([5]; at 50.0 µM): 96.8% (active)
growth inhibition ([5]; at 100.0 µM): 94% (active)
growth inhibition ([6]; at 1.2 µM): -4%
growth inhibition ([6]; at 3.7 µM): 6%
growth inhibition ([6]; at 11.0 µM): 4%
growth inhibition ([6]; at 33.0 µM): 39%
growth inhibition ([6]; at 100.0 µM): 90% (active)
growth inhibition ([7]; at 1.2 µM): -1%
growth inhibition ([7]; at 3.7 µM): 2%
growth inhibition ([7]; at 11.0 µM): 14%
growth inhibition ([7]; at 33.0 µM): 63%
growth inhibition ([7]; at 100.0 µM): 95% (active)
growth inhibition ([8]; at 1.2 µM): -3%
growth inhibition ([8]; at 3.7 µM): 4%
growth inhibition ([8]; at 11.0 µM): 45%
growth inhibition ([8]; at 33.0 µM): 90% (active)
growth inhibition ([8]; at 100.0 µM): 97% (active)
growth inhibition [9, 17]: 43%
growth inhibition [9, 18]: 96% (active)
growth inhibition ([9]; at 50.0 µM): 96.6% (active)
growth inhibition ([10]; at 1.2 µM): -5%
growth inhibition ([10]; at 3.7 µM): 5%
growth inhibition ([10]; at 11.0 µM): 33%
growth inhibition ([10]; at 33.0 µM): 90% (active)
growth inhibition ([10]; at 100.0 µM): 98% (active)
